The text below walks through data of PubChem BioAssay (NCATS).

Assay [1] is described as follows: MultiTox-Fluor Cytotoxicity Assay - LYMP1-001 - Live Cells (AID 947).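 Further: 0% = DMSO only and full inhibition = tetraoctylammonium bromide control.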
Assay [2] is described as follows: Cell Viability - LYMP2-004 (AID 966).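 Further: plate controls were DMSO only for no effect and tetraoctylammonium bromide control for full effect; nearly all actives have a fitted effect of over 65% in size.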 In a few lines: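 Human lymphoblastoid cells (2500/well) in complete medium were treated with compounds for 24 hr at 37 C, then intracellular ATP was measured by CellTiter-Glo luminescence. AC50 values came from Hill-equation fits of concentration-response data.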
A short description of assay [3]: Cell Viability - LYMP1-002 - Assay at 24 hr (AID 993). Further: on the % scale 0 is the no-effect control and ±100 the full control effect. In a few lines: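 Human lymphoblastoid LYMP1-002 cells, 2500/well in complete medium, were treated with compounds for 24 h at 37 C; intracellular ATP was read by CellTiter-Glo luminescence. AC50 values came from Hill-equation fits of qHTS concentration-response data.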
For assay [4], the target named is Peroxisome proliferator-activated receptor gamma (Homo sapiens) (UniProt P37231). Description: qHTS assay for small molecule agonists of peroxisome proliferator-activated receptor gamma signaling (AID 588536; active means well fitted curve in the direction sought with a large enough effect in the signal ratio, with a control signal flat, not every such curve was filed as active; the % refers to the signal ratio;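 further: 0% = DMSO basal wells and 100% = rosiglitazone at 2 µM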). In outline: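 Test agents, titrated, stimulated HEK293 UAS-bla cells overnight (16 h, 37 C). Substrate CCF4 was then added for two hours at room temperature before fluorescence reading.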
A general note: Quantitative high-throughput screening tests each substance at several concentrations.

The nature of assay [5]: qHTS assay for small molecule agonists of retinoid X receptor alpha signaling (AID 588544; calls by dose curve;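 on activation: 0% = DMSO basal wells and 100% = reference agonist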). As to conditions: HEK293T RXRa-UAS-bla, beta-lactamase reporter, 18 h; 530 nm emission.
Assay [6] addresses Retinoic acid receptor RXR-alpha (Homo sapiens) (UniProt P19793). The assay is described as above.
Assay [7] addresses Thyroid hormone receptor beta (Homo sapiens) (UniProt P10828). Description: qHTS assay for small molecule agonists of thyroid hormone receptor beta signaling (AID 588545; calls by dose curve;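 further: 0% = DMSO only and 100% = 10 nM T3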). In outline: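 Efficacy and EC50 values derive from Hill fits of qHTS titration data, normalized to 10 nM T3 and DMSO-only wells. HEK 293 reporter cells were stimulated for 18 hrs at 37 C, with beta-lactamase activity measured by CCF4 fluorescence.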

Assay [8] shares this target. Description: qHTS assay for small molecule antagonists of thyroid hormone receptor beta signaling (AID 588547; active means well fitted inhibition curve with a large enough effect in the signal ratio, with a control signal flat, not every such curve was filed as active; the % refers to the signal ratio;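 further: cells stimulated with 0.4 nM T3 agonist during compound exposure; series mostly up to about 77 µM; on the % scale 0 is the no-effect control and ±100 the full control effect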). As to conditions: TR-UAS-bla HEK293, beta-lactamase ratio, antagonist mode, 18 h. In outline: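 TR-UAS-bla GripTite HEK293 cells in 2% charcoal/dextran FBS medium; compounds 0.59 nM to 92 uM with T3 at 0.4nM final, 18 h at 37 C. Beta-lactamase read by CCF4 fluorescence (460/530 nm); Hill fits gave IC50 and efficacy.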

The target in assay [9] is Voltage-gated inwardly rectifying potassium channel KCNH2 (Homo sapiens) (UniProt Q12809). Briefly: qHTS Assay for Small Molecule Inhibitors of the Human hERG Channel Activity (AID 588834).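 Further: top concentration of the series differs between compounds; on the % scale 0 is the no-effect control and ±100 the full control effect; lower thallium flux fluorescence means stronger hERG block; nearly all actives have a fitted effect of over 50% in size.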 In outline:
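Blockade is seen as reduced FluxOR thallium-flux fluorescence in U2OS cells expressing hERG from a BacMam construct, in Opti-MEM with 2% FCS. Concentration-response data fitted to the Hill equation for AC50.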

The nature of assay [10]: qHTS assay for small molecule activators of the p53 signaling pathway (AID 651743; active means well fitted activation curve with a large enough effect in the signal ratio, not every such curve was filed as active; the % refers to the signal ratio; further: series mostly up to about 92 µM; % of control where 0% means no effect). The settings on record: HCT-116 p53RE-bla, beta-lactamase FRET ratio, 16 h; activation: stronger effect = higher value. In a few lines:
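HCT-116 p53RE-bla, 4,000 cells/well; 5 h settle; cpd/DMSO 16 h, 37 C; LiveBLAzer B/G 2 h RT; fluorescence intensity.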

Assay [11] can be described thus: qHTS assay for small molecule disruptors of the mitochondrial membrane potential - 1 hr assay (AID 651754; calls by dose curve; further: on the % scale 0 is the no-effect control and ±100 the full control effect; nearly all actives have a fitted effect of over 35% in size). In outline:
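HepG2 cells, attached overnight at 37C, were exposed to compound or DMSO vehicle for 1 hr at 37C, 5% CO2, then stained with Mito-MPS dye for 30 min. Red aggregate versus green monomer fluorescence reports membrane potential.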

Assay [12] is described as follows: qHTS assay for small molecule disruptors of the mitochondrial membrane potential - 5 hr assay (AID 651755; calls by dose curve; further: on the % scale 0 is the no-effect control and ±100 the full control effect; nearly all actives have a fitted effect of over 40% in size). In a few lines: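 HepG2 cells (2,000/well), attached overnight, exposed to compound 5 hr at 37C, then Mito-MPS dye 30 min. Fluorescence read for monomers (490/535 nm) and aggregates (540/590 nm).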
For assay [13], the target named is Tumor necrosis factor (Homo sapiens) (UniProt P01375). Briefly: qHTS assay to identify small molecules that stimulate Tumor Necrosis Factor-alpha (TNF-alpha) secretion (AID 651757; active means well fitted curve in the direction sought with a large enough effect in the signal ratio; the % refers to the signal ratio; further: 0% is about no effect). In outline:
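THP-1 cells were exposed to compounds for 17 hrs at 37 C, after which secreted TNF-alpha was measured by homogeneous HTRF (TR-FRET) using cryptate- and XL665-labeled anti-TNF-alpha antibodies, read after 3 hr at room temperature.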

A short description of assay [14]: qHTS assay for environmental chemicals that activate the Aryl hydrocarbon Receptor (AhR) signaling pathway (AID 651777). Further: % of control where 0% means no effect; nearly all actives have a fitted effect of over 15% in size. The settings on record: 1A2-DRE human hepatoma cells, luciferase, 24 h; activation: stronger effect = higher value. In outline:
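Stable CYP1A2 promoter/DRE-luciferase human hepatoma line treated 24 hr; One-Glo luminescence, 30 min RT.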

Assay [15] is described as follows: qHTS assay for small molecule agonists of the antioxidant response element (ARE) signaling pathway measured by Nrf2-dependant transcriptional activity (AID 720636; active means well fitted curve in the direction sought with a large enough effect in the repeat runs; an effect the other way counts as inactive or inconclusive;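 further: HepG2 cells with an ARE-driven luciferase reporter; % of control where 0% means no effect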). In a few lines:
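Reporter gene assay, HepG2 ARE-luc: 16 hr compound, 37 C, 5% CO2; read-out luciferase luminescence.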

A short description of assay [16]: qHTS assay for small molecule antagonists of the retinoid-related orphan receptor gamma (ROR-gamma) signaling pathway - cell viability counter screen (AID 720652; active means well fitted curve in the direction sought with a large enough effect in the repeat runs; an effect the other way counts as inactive or inconclusive;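 further: CHO reporter cells with doxycycline-induced ROR-gamma expression; series mostly up to about 92 µM; compound exposure lasted 16 hr before ATP read; on the % scale 0 is the no-effect control and ±100 the full control effect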). In a few lines:
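Counter screen in CHO cells carrying TET-inducible ROR-gamma and an ROR response element-luciferase reporter; cells plated 5 hr, compound pinned, doxycycline added, then 16 hr at 37 C. Viability read as intracellular ATP by CellTiter-Glo luminescence.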

For assay [17], the target named is Nuclear receptor subfamily 1 group I member 2 (Rattus norvegicus) (UniProt Q9R1A7). Description: qHTS assay for small molecule activators of the rat pregnane X receptor (rPXR) signaling pathway (AID 651751; call rule not given here; further: 0% is about no effect). The settings on record: rPXR reporter cells, luciferase (One-Glo), 24 h.
The nature of assay [18]: qHTS assay for small molecule activators of the human pregnane X receptor (PXR) signaling pathway (AID 720659; call rule not given here; further: 0% is about no effect).
Assay [19] has as its target Cytochrome P450 3A4 (Homo sapiens) (UniProt P08684). Briefly: qHTS Assay for Inhibitors and Substrates of Cytochrome P450 3A4 (AID 884). Further: series mostly up to about 57 µM; on the % scale 0 is the no-effect control and ±100 the full control effect; nearly all actives have a fitted effect of over 50% in size. In outline:
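20 nM human CYP3A4 with 25 uM Luciferin-PPXE (at KM) in 200 mM KPO4, preincubated 10 min with compound; NADPH regeneration started a 60 min RT reaction. Luciferin detected by luminescence, normalized to 57 uM ketoconazole as full inhibition.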

Assay [20] is described as follows: MultiTox-Fluor Cytotoxicity Assay - LYMP1-002 - Dead Cells (AID 960).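 Further: 0% = DMSO and 100% = tetraoctylammonium bromide; nearly all actives have a fitted effect of over 60% in size.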 In outline:
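Human lymphoblastoid cells (LYMP1-002), 2500/well in complete medium, were exposed to compounds for 16 hr at 37 C. Dead-cell protease activity was read as bis-AAF-R110 fluorescence (Ex/Em 485/520), normalized to DMSO and 15 uM tetraoctylammonium bromide; AC50 from Hill fits.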

SMILES strings stand for the structures. “And” between values parts separate entries of the source, which are not always exact repeats. Equal values may be shown once. Results filed as inconclusive are left out. The source made the active and inactive calls. Unless noted, the call rests on the fitted dose curve; in most records, active means well fitted curve in the direction sought with a large enough effect; inconclusive means small, poorly fitted or top-dose-only effect, or another doubt; inactive means no such curve, though single readings can be large; an effect the other way counts as inactive or inconclusive.

Chain of Thyroid hormone receptor beta (Homo sapiens) (P10828 whole entry, looked up): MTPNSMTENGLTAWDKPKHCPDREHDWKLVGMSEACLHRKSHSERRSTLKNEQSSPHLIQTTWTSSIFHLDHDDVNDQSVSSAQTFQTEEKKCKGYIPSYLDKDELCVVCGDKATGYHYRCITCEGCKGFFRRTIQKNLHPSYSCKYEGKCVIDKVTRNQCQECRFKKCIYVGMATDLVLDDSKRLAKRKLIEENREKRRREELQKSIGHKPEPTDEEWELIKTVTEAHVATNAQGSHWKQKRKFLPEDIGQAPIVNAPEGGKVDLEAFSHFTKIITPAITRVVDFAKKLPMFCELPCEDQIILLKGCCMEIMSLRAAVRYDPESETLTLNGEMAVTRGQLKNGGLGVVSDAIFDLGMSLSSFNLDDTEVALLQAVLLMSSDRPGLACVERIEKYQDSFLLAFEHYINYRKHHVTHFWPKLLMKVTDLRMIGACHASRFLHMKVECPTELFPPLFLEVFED
Chain of Retinoic acid receptor RXR-alpha (Homo sapiens) (P19793 whole entry, looked up): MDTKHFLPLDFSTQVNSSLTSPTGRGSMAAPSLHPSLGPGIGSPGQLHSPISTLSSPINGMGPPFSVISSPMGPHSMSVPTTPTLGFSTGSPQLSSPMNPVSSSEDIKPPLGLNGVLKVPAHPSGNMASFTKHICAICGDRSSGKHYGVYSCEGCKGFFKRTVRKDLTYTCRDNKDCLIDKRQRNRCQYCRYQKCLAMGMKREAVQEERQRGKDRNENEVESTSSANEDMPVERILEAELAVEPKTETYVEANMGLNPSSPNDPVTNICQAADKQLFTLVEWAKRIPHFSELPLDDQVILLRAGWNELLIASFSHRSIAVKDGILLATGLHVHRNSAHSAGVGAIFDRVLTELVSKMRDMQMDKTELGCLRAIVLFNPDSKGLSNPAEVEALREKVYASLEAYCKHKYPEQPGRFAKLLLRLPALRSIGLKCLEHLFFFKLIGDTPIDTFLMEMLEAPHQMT
Chain of Cytochrome P450 3A4 (Homo sapiens) (P08684 whole entry, looked up): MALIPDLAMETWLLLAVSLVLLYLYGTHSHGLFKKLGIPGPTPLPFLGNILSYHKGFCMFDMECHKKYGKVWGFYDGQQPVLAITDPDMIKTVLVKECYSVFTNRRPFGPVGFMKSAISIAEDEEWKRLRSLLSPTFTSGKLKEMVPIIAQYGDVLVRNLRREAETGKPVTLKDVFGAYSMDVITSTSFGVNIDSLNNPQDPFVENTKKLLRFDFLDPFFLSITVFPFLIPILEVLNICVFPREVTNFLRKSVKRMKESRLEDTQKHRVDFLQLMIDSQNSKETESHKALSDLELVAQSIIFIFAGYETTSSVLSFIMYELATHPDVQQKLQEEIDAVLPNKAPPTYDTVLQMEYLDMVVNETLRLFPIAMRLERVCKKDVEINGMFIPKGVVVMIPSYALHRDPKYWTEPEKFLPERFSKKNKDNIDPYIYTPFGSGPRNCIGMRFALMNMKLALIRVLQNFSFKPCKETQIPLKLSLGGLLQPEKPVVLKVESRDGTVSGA
Chain of Nuclear receptor subfamily 1 group I member 2 (Rattus norvegicus) (Q9R1A7 whole entry, looked up): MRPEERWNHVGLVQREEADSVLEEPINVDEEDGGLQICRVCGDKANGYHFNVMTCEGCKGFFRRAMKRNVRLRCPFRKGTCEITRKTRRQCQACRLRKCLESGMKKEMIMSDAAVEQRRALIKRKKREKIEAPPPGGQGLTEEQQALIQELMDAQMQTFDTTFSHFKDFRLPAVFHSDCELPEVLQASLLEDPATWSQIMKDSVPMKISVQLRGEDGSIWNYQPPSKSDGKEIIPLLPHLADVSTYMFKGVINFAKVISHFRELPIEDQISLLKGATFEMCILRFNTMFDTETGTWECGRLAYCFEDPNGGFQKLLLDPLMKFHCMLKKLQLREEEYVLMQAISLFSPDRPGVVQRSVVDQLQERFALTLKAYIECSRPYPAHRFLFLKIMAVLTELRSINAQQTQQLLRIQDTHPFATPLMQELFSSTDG
Chain of Tumor necrosis factor (Homo sapiens) (P01375 whole entry, looked up): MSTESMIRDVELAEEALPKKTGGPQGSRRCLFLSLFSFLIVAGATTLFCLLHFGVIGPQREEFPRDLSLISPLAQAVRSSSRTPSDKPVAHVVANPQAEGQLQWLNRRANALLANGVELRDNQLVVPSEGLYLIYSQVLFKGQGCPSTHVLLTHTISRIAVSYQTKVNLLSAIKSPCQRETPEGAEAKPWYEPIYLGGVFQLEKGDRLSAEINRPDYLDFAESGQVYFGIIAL
Chain of Peroxisome proliferator-activated receptor gamma (Homo sapiens) (P37231 whole entry, looked up): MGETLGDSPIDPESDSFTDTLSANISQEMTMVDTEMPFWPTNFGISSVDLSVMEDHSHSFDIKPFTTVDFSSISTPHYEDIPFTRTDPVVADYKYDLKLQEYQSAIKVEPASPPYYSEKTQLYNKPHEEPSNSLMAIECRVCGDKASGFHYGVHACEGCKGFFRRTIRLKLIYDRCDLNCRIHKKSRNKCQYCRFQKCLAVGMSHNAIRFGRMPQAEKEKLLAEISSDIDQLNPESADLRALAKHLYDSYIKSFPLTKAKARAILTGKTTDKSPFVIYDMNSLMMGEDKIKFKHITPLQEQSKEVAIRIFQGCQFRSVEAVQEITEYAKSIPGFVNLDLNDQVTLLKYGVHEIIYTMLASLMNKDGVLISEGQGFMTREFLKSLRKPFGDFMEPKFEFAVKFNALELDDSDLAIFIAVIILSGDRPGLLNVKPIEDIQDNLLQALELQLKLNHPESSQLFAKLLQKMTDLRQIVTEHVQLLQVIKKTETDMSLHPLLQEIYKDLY
Chain of Voltage-gated inwardly rectifying potassium channel KCNH2 (Homo sapiens) (Q12809 whole entry, looked up): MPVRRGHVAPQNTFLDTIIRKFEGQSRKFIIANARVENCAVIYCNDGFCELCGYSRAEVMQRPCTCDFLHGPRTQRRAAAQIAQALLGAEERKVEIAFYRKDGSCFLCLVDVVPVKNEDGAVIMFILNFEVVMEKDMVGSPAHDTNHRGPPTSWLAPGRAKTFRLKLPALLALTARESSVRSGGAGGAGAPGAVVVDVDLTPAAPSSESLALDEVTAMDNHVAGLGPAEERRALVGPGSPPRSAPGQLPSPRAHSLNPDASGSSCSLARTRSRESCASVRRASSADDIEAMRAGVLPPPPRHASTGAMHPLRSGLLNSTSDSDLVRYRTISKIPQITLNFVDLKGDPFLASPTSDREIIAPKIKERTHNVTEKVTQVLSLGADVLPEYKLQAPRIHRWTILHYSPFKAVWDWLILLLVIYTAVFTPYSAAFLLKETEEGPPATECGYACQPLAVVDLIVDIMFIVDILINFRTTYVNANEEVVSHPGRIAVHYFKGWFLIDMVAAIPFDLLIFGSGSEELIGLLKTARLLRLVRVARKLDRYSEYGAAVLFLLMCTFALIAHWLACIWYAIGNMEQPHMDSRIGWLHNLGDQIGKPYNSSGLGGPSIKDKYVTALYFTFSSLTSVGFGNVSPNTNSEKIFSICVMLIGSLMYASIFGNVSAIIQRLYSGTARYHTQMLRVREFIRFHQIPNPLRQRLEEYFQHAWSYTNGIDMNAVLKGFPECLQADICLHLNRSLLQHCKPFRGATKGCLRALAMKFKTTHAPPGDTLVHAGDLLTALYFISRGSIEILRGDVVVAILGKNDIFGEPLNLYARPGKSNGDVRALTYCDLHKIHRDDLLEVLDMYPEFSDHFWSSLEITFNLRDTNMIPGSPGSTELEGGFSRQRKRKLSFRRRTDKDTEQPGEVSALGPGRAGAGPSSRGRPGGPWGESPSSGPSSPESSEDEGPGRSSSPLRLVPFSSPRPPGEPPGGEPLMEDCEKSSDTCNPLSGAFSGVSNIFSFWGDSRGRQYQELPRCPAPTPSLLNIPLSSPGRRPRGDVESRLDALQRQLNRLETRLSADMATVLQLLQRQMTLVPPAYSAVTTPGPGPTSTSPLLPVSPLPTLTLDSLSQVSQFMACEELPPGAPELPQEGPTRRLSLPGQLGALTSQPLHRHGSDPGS

Consider `C=CCOC(=O)c1ccccc1C(=O)OCC=C`, for which the Potency entry in [1], in assay [2], in assay [3], in assay [9], in assay [11] and in assay [12] was “inactive” in each case. In addition, the Potency result in [15] and in [16] was “inactive” throughout. For the same compound, the call in assay [4], in assay [6], in [7], in assay [13] and in assay [18] was inactive. Moreover, the max response is -9.89% and -14.8% in assay [5]; -2.3% (inactive) and 1.03% (inactive) in assay [17]. Further, the activity change % (negative = inhibition) in assay [8] was -9.14% (inactive) and 1.91% (inactive). Also, the activation was -0.242% (inactive) and -1.19% (inactive) in [10]; -0.581% (inactive) and 2.86% (inactive) in assay [14].
Regarding `CCCN(CCC)C(=O)SCC`, the Potency entry in assay [19], in assay [1], in assay [20], in assay [2], in [3] and in assay [9] was “inactive” each time. Moreover, the Potency entry in [12], in assay [15] and in assay [16] was “inactive” each time. The compound was called inactive in assay [4], in [6], in [7], in assay [13] and in assay [18]. The max response in assay [5] was -2.35% and -18.5%; in assay [17], 5.19% (inactive) and 0.741% (inactive). For the same compound, the activity change % (negative = inhibition) in [8] was 0.19% (inactive) and 8.86% (inactive). Moreover, the activation is 0.439% (inactive) and 11.8% (inactive) in [10]; 0.446% (inactive) and -0.849% (inactive) in [14].
On to `Nc1ccc(S(=O)(=O)O)cc1`, for which the Potency result in assay [19], in assay [1], in assay [20], in assay [2], in assay [3] and in assay [9] was “inactive” throughout. Further, the Potency entry in [11], in assay [12], in [15] and in assay [16] was “inactive” each time. The call in assay [4], in [6], in [7] and in assay [13] was inactive. The max response was 8.69% and -7.04% in assay [5]; -3.61% (inactive) and -1.3% (inactive) in assay [17]. In addition, the activity change % (negative = inhibition) in [8] was -11.7% (inactive) and 17.4% (inactive). Further, the activation in assay [10] was 3.7% (inactive) and 3.55% (inactive); in [14], -0.977% (inactive) and -1% (inactive).
For `CCO[Si](CCCN)(OCC)OCC`, the Potency entry in assay [19], in assay [1], in assay [20], in [2], in [3] and in assay [9] was “inactive” throughout. The Potency entry in assay [11], in assay [12], in assay [15] and in assay [16] was “inactive” throughout. The result in [4], in [6], in assay [13] and in [18] was inactive. Further, the max response is 12.6% and -3.12% in assay [5]; -3.96% (inactive) and 0.794% (inactive) in assay [17]. In assay [10], the activation is -1.64% (inactive) and -2.02% (inactive).
For `COCC(=O)O`, the Potency entry in assay [19], in assay [1], in assay [20], in [2], in assay [3] and in assay [9] was “inactive” in each case. The Potency result in assay [11], in assay [12], in assay [15] and in assay [16] was “inactive” in each case. Further, the call in assay [4], in assay [6], in assay [7] and in [13] was inactive. For the same compound, the max response in [5] was 0.473% and -13.2%; in assay [17] it was 1.77% (inactive) and 0.862% (inactive). Moreover, the activity change % (negative = inhibition) in assay [8] was -5.02% (inactive) and -7.68% (inactive). For the same compound, the activation in [10] is 0.0042% (inactive) and -6.16% (inactive); in assay [14], -1.91% (inactive) and 0.0528% (inactive).
Turning to `CC1(C)S[C@@H]2[C@H](NC(=O)COc3ccccc3)C(=O)N2[C@H]1C(=O)O`, the compound was called inactive in assay [4], in assay [6], in [7] and in assay [18]. Moreover, the max response in assay [5] is -5.75%; in [17], -0.437% (inactive). In addition, the activation in assay [10] was -0.552% (inactive); in assay [14] it was -1.58% (inactive). Moreover, the Potency result in [15] is “inactive”.
